ChEMBL document CHEMBL1157539, “Thousands of chemical starting points for antimalarial lead identification” (Nature, 2010)

Assays:
Assay type in all cases: functional
[1] = tested on: Plasmodium falciparum; test: GSK_TCMDC: Inhibition of Plasmodium falciparum 3D7 in whole red blood cells, using parasite LDH activity as an index of growth. Test compounds present at 2uM
[2] = tested on: Plasmodium falciparum; test: GSK_TCMDC: Inhibition of Plasmodium falciparum Dd2 in whole red blood cells, using parasite LDH activity as an index of growth. Test compounds present at 2uM
[3] = tested on: HepG2; test: GSK_TCMDC: Percent inhibition of human HepG2 cell line. Test compounds present at 10uM.

| Compound | Inhibition [1] | Inhibition [2] | Inhibition [3] |
| --- | --- | --- | --- |
| CC(C)c1ccc(NC(=O)Nc2ccc(CCNCCCc3ccccc3)cc2)cc1 | 100% | 56% | 22% |
| COc1ccc(COc2c(OC)cc(Cc3cnc(N)nc3N)cc2OC)cc1 | 90% | 23% | 5% |
| Cc1noc(C)c1S(=O)(=O)N(C)Cc1ccc(-c2ccc(Cl)cc2)o1 | 100% | 100% | 10% |
| COc1ccc(CCOc2c(C)nc(N)nc2N)cc1OC.Cl | 96% | 22% | 66% |
| Cc1cc(-c2nc3cc(C(=N)N)ccc3[nH]2)c(C)cc1-c1nc2cc(C(=N)N)ccc2[nH]1.Cl | 96% | 97% | 0% |
| CC1CN(Cc2ccc(C#N)cc2)CCN1c1ccc(NC(=O)c2cccs2)cc1.O=C(O)C(F)(F)F (stereo not drawn) | 93% | 89% | 8% |
| Cc1cc(NC2CCN(CC3CCCCC3)C2)nc(Nc2ccc(Br)cc2)n1 (stereo not drawn) | 100% | 83% | 22% |
| Cc1ccccc1C1CCN(C2CCC(NC(=O)/C=C/c3ccc(F)c(F)c3)CC2)CC1 (stereo not drawn) | 93% | 7% | 34% |
| COc1cc(Cl)c(C)cc1N(Cc1ccccc1-c1ccccc1)S(=O)(=O)c1ccc(C(F)(F)F)cc1 | 90% | 62% | 23% |
| CN(Cc1cccc(O)c1)C1CCN(c2cc(NC(=O)c3cccc(F)c3)ccn2)CC1.O=C(O)C(F)(F)F | 98% | 37% | 0% |
| Cl.Clc1ccc(OC2CCC(Cn3ccnc3)(c3ccc(Cl)cc3Cl)CC2)c(Cl)c1 (stereo not drawn) | 98% | 86% | 4% |
